In the library only some 6.4% were active in any assay of this set; here they are far more common.
Luc counter: counter-screen: inhibitors of Kinase-Glo firefly luciferase | Q27757 | Kinase-Glo luciferase, ATP luminescence, 8 min | Potency, µM (highest dose often 38.3 µM), without a hit: at the top dose activity change, negative = inhibition, hits mostly inhibitors | hit rate 0.28% among 200,000; note: nearly all actives have a fitted effect of over 60% in size
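Luminescence was the read-out, taken after 8-minute incubation at ambient temperature. Luciferase turned over luciferin with 10 uM ATP in imidazole pH 7.2 buffer containing KCl, MgCl2, Tween 20 and BSA.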
VP16 counter: counter-screen for ROR gamma inhibitors: Gal4-VP16 reporter | Drosophila S2 Gal4-VP16 UAS-luciferase, luminescence, 20 h | Potency, µM (series often up to 53.6 µM), for the others: at the top dose activity, negative = inhibition, hits mostly inhibitors | hit rate 3.5% among 310,000 | AID 2546;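 note: Gal4-VP16 expression switched on by copper sulfate through the metallothionein promoter; nearly all actives have a fitted effect of over 50% in size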
RORgamma inh: ROR gamma (mouse) transcription inhibition; hit rate 5.4% among 310,000; Drosophila S2 Gal4-RORgamma UAS-luciferase reporter, 20 h; AID 2551; Potency, µM (highest dose often 53.6 µM), inactives show at the top dose activity change, negative = inhibition, usual class: inhibitors; P51450; note: nearly all actives have a fitted effect of over 60% in size
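Luciferase reporter read in Schneider cells carrying Gal4-RORγ (mouse) and UAS-Photinus luciferase; cells given compound 1 h before 700 uM copper sulfate induction, then incubated 20 h at ambient temperature.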
* hit, by the source's call; u = inconclusive; x = not tested or not shown; [ ] = another dose, or the depositor's remark. Calls come from the whole dose curve; as a rule, active = well fitted curve in the direction sought with a large enough effect; inconclusive = small, poorly fitted or top-dose-only effect, or another doubt; inactive = no such curve, though single readings can be large; an effect the other way counts as inactive or inconclusive. % is set by controls: 0 for no effect and ±100 for the full control effect; potency is the fitted concentration of half-maximal effect.

SMILES | Luc counter | VP16 counter | RORgamma inh
Cn1cnc([N+](=O)[O-])c1Oc1ccccc1 | 2% | -20% | -16%
COc1cc(NC(=O)C/C(C)=N/NC(=O)C(OC)c2ccccc2)c(OC)cc1Cl (stereo not given) | 3% | u | u
O=[N+]([O-])c1ccc(CSC2=NCCN2)cc1 | x | -4% | -1%[1.91 µM]
Cc1cccc(NC(=S)N(CCN2CCOCC2)Cc2cc3cc4c(cc3[nH]c2=O)OCCO4)c1 | 4% | -9% | 43%
CCC(=O)Nc1cccc(C(=O)/C=C/c2cc(Br)ccc2OC)c1 | 0% | u | 11µM*
CCOC(=O)c1cnc(-n2nc(C)cc2C)nc1Nc1ccc(N(C)C)cc1 | -1% | 1.1µM* | 0.79µM*
S=C(NCc1cccnc1)Nc1ccc(Oc2ccccc2)cc1 | 0% | u | u
COc1ccccc1NS(=O)(=O)c1cccc(C(=O)NN)c1 | -1% | -4% | -44%
Cc1cc(=O)oc(C)c1C(=O)Nc1ccc(N(C)C)cc1 | x | 4% | -20%
Cc1cccc(OCCCn2c(=O)sc3ccccc32)c1 | -8% | -24% | 8.9µM*
CC#CCOC(=O)c1c(C)nc2sc3c(c2c1N)CC[C@@H](O)C3 | 2% | u | 7.1µM*
Cc1ccc2nc(NCCO)nc(-c3ccccc3)c2c1 | 19% | -6% | -11%
COc1cc2c(cc1OC)CN(C(=S)Nc1ccccc1Cl)CC2 | -2% | -13% | u
Cc1ccc(C2(O)C(=O)c3ccccc3C2=O)c(O)c1C | x | 6% | 23%
CC1CCc2c(sc(NC(=O)CSc3ncn[nH]3)c2C#N)C1 (stereo not given) | x | 0.079µM* | 0.32µM*
COc1ccc(CNC(=O)[C@@H](NC(=O)C2CCN(C(=O)[C@@H](N)Cc3ccccc3)CC2)C(C)C)cc1 | x | 2% | -26%
COc1cccc2c1C(=O)C=C(C)C2=O | 3% | 7.1µM* | 11µM*
Nc1ccccc1C(=O)N1CCCC1 | x | 3% | 30%
CCCCC(CC)CNCC(CC)CCCC (stereo not given) | x | -20% | -4%
O=C(Nc1cc(C(F)(F)F)ccc1N1CCOCC1)c1ccccc1F | -7% | 1% | 1%
COc1ccccc1NS(=O)(=O)c1cccc2cccnc12 | 5% | 25% | 1%
COc1ccc(C(=O)NCC2(c3ccc(OC)c(OC)c3)CCCC2)c(OC)c1 | x | 1% | 26%
COc1cccc(C(CNC(=O)C(c2ccccc2)c2ccccc2)N(C)C)c1 (stereo not given) | x | -6% | -17%
